The text below walks through data of paper PMC7862700, “An all-to-all approach to the identification of sequence-specific readers for epigenetic DNA modifications on cytosine”.

Holding throughout (assay): DAPPL (digital affinity profiling via proximity ligation, sequencing); 10 mM Tris-HCl pH 7.5, 50 mM NaCl, 1 mM DTT, 4% glycerol, room temperature, 30 min; GST-TFs on glutathione beads, 16-mer random dsDNA library, 0.1% formaldehyde crosslink after washing; high values mean tight binding
One assay concerns the target T1, FEV (Homo sapiens, UniProt Q99581 1-238).
T1 sequence: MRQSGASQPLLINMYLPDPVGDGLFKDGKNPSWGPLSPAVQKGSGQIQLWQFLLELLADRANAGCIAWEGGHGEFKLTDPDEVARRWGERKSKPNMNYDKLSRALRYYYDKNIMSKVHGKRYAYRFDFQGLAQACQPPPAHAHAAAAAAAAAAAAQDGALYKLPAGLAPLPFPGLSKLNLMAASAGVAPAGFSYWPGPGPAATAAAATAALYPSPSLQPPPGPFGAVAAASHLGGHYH
To be noted: protein: recombinant; tags: N-terminal GST; dsDNA, one strand shown. In a few lines: (§1)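 Human transcription factors fused to GST were expressed in yeast, captured on glutathione beads, given DNA barcodes and pooled with a GST-only negative control. Pools were incubated with 200 nmole of a 16-mer random double-stranded DNA library in Tris/NaCl/DTT/glycerol buffer at room temperature for 30 min. They were then washed, crosslinked with 0.1% formaldehyde, proximity-ligated (BsaI/T4 ligase, 1 h, 37 °C), PCR-amplified and sequenced on an Illumina NextSeq500. Binding signal is each 6-mer's read frequency for a factor divided by its frequency for the GST control.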

The target in the next assay is ETV5 (Homo sapiens, UniProt P41161 1-510). The note with it: protein: recombinant; tags: N-terminal GST; dsDNA, one strand shown. In a few lines:
as §1

The target in the next assay is HSF1 (Homo sapiens, UniProt Q00613 1-529). To be noted: protein: recombinant; tags: N-terminal GST; chain copies: 3; dsDNA, one strand shown. A digest of the protocol: as §1
The next assay has as its target T2, SPIC (Homo sapiens, UniProt Q8N5J4 1-248).
T2 sequence: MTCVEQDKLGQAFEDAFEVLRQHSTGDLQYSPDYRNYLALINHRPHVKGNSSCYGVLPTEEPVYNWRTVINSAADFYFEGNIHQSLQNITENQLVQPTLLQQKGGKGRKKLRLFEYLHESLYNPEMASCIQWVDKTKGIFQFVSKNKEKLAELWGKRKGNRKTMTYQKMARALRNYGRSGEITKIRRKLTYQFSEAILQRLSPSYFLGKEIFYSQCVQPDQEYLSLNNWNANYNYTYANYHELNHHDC
To be noted: protein: recombinant; tags: N-terminal GST; dsDNA, one strand shown. A digest of the protocol:
as §1

In the next assay the target is ELF4 (Homo sapiens, UniProt Q99607 1-663). The note with it: protein: recombinant; tags: N-terminal GST; dsDNA, one strand shown. A digest of the protocol: as §1
A further assay deals with T3, ELK4 (Homo sapiens, UniProt P28324-2 1-405).
T3 sequence: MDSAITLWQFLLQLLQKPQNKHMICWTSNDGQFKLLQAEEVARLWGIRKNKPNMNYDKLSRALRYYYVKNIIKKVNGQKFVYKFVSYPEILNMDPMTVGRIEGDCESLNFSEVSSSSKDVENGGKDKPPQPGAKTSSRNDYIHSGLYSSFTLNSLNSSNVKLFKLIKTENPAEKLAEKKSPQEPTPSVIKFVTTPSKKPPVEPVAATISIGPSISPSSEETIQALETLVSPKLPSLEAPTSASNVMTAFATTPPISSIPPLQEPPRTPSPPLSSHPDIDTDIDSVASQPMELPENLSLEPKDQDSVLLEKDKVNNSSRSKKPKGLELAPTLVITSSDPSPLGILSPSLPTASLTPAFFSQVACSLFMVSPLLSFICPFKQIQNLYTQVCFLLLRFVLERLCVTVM
To be noted: protein: recombinant; tags: N-terminal GST; dsDNA, one strand shown. In a few lines: as §1

The next assay has as its target T4, ETV2 (Homo sapiens, UniProt O00321 1-342).
T4 sequence: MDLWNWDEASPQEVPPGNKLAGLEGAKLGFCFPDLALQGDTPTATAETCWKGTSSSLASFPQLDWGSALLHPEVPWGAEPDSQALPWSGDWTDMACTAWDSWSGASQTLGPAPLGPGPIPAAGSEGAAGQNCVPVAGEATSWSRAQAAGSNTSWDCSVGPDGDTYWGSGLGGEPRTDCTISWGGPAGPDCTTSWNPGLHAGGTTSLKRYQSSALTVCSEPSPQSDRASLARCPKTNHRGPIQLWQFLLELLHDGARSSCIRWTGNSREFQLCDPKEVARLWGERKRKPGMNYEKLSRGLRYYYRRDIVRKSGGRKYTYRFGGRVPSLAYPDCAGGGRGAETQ
To be noted: protein: recombinant; tags: N-terminal GST; dsDNA, one strand shown. A digest of the protocol:
as §1

For the next assay, the target named is T5, ELF3 (Homo sapiens, UniProt P78545 1-371).
T5 sequence: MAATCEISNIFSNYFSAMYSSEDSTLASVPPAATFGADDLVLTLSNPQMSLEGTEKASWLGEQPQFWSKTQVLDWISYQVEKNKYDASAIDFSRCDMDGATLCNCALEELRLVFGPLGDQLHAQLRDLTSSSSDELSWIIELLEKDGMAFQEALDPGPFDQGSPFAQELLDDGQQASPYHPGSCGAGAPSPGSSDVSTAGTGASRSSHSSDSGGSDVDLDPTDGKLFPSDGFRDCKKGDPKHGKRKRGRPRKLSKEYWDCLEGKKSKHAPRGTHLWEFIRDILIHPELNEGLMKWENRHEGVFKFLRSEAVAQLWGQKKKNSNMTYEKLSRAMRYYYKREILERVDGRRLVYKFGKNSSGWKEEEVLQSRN
To be noted: protein: recombinant; tags: N-terminal GST; dsDNA, one strand shown. A digest of the protocol:
as §1

The target of the next assay is CRX (Homo sapiens, UniProt O43186 1-299). The note with it: protein: recombinant; tags: N-terminal GST; dsDNA, one strand shown. In a few lines:
as §1

The target of another assay is ETV1 (Homo sapiens, UniProt P50549 1-477). To be noted: protein: recombinant; tags: N-terminal GST; dsDNA, one strand shown. A digest of the protocol:
as §1

The target of a further assay is T6, ERF (Homo sapiens, UniProt P50548 1-548).
T6 sequence: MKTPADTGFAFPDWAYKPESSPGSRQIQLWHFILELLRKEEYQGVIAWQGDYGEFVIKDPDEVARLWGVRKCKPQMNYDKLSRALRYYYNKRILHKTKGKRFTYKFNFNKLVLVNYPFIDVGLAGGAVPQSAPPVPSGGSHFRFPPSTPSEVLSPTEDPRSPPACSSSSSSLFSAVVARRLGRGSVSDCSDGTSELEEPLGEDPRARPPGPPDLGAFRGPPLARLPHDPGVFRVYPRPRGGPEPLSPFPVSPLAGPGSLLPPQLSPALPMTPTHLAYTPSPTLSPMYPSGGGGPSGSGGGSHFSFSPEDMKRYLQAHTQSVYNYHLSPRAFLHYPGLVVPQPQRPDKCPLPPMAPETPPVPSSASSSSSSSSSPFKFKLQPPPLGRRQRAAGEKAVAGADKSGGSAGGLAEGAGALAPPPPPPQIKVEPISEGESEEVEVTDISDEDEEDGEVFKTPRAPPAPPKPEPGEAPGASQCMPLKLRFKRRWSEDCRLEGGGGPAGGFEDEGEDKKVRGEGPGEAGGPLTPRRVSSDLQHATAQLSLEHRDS
The note with it: protein: recombinant; tags: N-terminal GST; dsDNA, one strand shown. A digest of the protocol: as §1

Another assay addresses T7, ETV3L (Homo sapiens, UniProt Q6ZN32 1-361).
T7 sequence: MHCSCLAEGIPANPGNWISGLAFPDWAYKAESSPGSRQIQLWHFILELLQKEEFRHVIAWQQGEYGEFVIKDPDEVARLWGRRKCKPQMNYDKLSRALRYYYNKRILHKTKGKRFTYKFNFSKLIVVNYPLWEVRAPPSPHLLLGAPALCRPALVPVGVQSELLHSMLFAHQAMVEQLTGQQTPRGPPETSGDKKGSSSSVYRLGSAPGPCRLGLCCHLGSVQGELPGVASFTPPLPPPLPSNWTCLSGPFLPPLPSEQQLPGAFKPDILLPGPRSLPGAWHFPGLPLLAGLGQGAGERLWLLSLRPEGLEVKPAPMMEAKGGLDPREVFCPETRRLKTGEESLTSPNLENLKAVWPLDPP
The note with it: protein: recombinant; tags: N-terminal GST; dsDNA, one strand shown. A digest of the protocol: as §1

The next assay concerns the target T8, ETS2 (Homo sapiens, UniProt P15036 1-469).
T8 sequence: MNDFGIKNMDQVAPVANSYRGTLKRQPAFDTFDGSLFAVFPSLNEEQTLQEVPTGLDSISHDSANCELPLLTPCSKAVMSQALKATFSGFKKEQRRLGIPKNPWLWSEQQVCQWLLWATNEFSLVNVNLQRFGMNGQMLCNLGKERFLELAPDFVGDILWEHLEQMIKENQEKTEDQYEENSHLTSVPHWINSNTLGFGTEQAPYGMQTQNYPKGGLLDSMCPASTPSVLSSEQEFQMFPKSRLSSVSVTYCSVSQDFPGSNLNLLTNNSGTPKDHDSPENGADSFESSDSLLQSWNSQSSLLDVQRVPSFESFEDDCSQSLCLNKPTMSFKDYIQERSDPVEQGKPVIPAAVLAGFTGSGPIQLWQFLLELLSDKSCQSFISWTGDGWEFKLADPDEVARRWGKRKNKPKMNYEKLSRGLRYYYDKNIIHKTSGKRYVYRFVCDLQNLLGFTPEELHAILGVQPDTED
The note with it: protein: recombinant; tags: N-terminal GST; dsDNA, one strand shown. In a few lines:
as §1

The next assay deals with T9, SPDEF (Homo sapiens, UniProt O95238 1-335).
T9 sequence: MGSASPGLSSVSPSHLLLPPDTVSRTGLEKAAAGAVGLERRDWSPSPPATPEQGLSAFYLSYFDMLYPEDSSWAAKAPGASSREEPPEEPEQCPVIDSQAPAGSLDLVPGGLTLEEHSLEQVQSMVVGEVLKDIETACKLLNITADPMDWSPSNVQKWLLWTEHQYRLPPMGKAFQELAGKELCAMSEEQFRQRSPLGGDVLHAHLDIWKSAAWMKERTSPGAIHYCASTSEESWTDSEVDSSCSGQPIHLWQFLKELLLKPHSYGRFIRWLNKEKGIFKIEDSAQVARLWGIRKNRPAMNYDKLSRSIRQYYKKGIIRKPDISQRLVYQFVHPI
To be noted: protein: recombinant; tags: N-terminal GST; dsDNA, one strand shown. A digest of the protocol: as §1

The target in the next assay is T10, ETV7 (Homo sapiens, UniProt Q9Y603 1-341).
T10 sequence: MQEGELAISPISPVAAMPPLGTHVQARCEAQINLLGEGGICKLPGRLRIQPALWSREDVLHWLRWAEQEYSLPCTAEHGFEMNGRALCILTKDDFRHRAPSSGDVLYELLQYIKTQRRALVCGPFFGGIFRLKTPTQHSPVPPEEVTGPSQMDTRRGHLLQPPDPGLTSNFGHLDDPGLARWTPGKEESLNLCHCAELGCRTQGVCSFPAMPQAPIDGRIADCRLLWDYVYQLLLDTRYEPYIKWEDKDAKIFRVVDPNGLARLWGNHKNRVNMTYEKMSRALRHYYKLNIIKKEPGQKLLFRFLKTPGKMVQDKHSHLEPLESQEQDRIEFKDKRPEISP
To be noted: protein: recombinant; tags: N-terminal GST; dsDNA, one strand shown. A digest of the protocol: as §1

For another assay, the target named is T11, ELF5 (Homo sapiens, UniProt Q9UKW6-2 1-255).
T11 sequence: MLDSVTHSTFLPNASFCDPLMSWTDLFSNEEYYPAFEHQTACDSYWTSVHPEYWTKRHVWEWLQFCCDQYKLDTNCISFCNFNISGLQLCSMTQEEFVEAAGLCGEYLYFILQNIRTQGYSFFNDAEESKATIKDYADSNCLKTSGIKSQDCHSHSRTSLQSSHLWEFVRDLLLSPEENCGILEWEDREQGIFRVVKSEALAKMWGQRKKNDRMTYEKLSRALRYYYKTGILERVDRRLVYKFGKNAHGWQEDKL
To be noted: protein: recombinant; tags: N-terminal GST; dsDNA, one strand shown. A digest of the protocol: as §1

Another assay has as its target T12, ETV3 (Homo sapiens, UniProt P41162-2 1-143).
T12 sequence: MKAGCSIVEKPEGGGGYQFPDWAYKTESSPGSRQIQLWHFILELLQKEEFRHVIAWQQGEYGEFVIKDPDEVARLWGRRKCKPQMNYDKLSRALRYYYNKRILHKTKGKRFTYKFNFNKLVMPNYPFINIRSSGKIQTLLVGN
The note with it: protein: recombinant; tags: N-terminal GST; dsDNA, one strand shown. In a few lines: as §1

A further assay deals with ETV6 (Homo sapiens, UniProt P41212 1-452). The note with it: protein: recombinant; tags: N-terminal GST; dsDNA, one strand shown. A digest of the protocol: as §1
Sequence of ETV6 (P41212 whole entry): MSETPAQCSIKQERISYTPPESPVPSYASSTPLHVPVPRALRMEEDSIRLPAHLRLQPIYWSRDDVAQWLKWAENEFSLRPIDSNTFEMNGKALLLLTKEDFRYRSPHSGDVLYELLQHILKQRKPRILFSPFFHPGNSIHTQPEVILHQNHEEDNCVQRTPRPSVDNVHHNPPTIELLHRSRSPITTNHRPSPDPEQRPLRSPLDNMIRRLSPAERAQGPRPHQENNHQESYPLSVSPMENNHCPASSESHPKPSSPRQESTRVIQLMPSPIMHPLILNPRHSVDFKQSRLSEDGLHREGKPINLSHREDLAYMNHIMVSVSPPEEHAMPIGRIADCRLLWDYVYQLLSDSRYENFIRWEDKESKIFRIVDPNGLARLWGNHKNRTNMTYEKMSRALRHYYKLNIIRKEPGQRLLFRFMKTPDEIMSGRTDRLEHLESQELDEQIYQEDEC

Sequence of HSF1 (Q00613 whole entry): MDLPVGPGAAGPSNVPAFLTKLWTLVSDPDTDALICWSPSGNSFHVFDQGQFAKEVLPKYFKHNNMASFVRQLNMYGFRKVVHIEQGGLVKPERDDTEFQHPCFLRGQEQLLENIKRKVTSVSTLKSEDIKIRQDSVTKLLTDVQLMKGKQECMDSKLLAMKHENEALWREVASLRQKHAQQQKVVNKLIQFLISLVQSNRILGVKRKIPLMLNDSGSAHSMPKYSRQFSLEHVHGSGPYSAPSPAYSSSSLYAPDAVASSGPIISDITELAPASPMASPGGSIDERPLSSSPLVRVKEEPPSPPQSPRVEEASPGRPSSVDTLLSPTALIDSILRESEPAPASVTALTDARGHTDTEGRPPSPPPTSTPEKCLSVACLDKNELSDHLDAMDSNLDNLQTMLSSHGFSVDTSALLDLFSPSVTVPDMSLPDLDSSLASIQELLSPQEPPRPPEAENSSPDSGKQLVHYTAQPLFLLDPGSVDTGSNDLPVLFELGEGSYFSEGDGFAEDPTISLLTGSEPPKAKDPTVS
Sequence of CRX (O43186 whole entry): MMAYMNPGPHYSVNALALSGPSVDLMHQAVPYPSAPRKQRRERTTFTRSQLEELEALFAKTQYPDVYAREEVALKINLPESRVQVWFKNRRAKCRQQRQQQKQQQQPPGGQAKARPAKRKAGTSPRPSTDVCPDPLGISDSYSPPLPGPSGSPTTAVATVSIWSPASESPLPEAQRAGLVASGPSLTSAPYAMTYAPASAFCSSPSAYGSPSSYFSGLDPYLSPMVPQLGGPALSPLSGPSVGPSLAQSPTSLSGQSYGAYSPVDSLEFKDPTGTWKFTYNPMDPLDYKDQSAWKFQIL
Sequence of ETV1 (P50549 whole entry): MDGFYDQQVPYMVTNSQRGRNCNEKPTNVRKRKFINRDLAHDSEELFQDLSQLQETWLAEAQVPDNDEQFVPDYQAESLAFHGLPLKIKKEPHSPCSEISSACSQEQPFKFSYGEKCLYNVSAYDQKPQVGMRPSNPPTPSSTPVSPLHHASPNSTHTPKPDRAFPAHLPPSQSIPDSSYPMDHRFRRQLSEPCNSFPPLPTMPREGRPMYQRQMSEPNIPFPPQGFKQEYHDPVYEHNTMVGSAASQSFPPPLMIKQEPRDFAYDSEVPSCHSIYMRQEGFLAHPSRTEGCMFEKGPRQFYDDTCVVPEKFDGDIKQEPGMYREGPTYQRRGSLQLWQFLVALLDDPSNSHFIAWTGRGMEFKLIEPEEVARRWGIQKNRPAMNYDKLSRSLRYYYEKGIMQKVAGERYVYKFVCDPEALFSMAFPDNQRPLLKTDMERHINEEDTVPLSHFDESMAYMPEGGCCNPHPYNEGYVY
Sequence of ELF4 (Q99607 whole entry): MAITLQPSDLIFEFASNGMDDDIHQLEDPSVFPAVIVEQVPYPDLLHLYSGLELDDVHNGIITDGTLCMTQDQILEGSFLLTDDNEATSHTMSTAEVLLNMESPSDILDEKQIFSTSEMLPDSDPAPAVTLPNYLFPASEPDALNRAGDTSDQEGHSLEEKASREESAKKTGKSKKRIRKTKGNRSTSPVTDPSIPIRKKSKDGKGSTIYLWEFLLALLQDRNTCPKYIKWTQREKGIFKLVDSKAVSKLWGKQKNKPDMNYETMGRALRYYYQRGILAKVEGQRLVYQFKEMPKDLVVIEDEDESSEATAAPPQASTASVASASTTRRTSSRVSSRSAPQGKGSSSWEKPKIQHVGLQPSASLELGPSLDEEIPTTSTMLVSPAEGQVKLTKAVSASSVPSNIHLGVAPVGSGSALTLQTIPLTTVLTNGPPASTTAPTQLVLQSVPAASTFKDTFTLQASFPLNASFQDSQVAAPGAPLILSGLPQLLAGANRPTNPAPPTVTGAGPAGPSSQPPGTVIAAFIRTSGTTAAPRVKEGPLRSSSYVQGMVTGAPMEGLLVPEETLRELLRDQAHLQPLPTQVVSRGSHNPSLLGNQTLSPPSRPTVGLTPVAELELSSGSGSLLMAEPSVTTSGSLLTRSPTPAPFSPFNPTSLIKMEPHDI
Sequence of ETV5 (P41161 whole entry): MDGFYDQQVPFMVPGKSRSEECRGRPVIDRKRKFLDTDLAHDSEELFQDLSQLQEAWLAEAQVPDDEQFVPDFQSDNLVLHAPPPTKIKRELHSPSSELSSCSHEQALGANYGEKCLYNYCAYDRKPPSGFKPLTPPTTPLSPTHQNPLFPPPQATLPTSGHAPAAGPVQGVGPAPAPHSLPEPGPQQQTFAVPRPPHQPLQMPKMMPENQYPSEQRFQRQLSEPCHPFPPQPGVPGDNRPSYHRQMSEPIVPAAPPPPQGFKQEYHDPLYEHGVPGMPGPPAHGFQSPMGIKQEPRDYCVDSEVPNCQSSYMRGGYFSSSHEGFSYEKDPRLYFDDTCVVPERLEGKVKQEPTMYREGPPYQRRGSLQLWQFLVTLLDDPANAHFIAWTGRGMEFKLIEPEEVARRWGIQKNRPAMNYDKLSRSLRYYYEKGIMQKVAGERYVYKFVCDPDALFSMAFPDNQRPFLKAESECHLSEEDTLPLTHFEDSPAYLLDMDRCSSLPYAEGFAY

Turning to TTCACG, the binding signal is 1.28 fold enrichment (6-mer frequency, TF over GST control) with FEV; 1.34 fold enrichment (6-mer frequency, TF over GST control) with ETV5; 1.51 fold enrichment (6-mer frequency, TF over GST control) in the assay with HSF1; 1.45 fold enrichment (6-mer frequency, TF over GST control) with SPIC; 1.46 fold enrichment (6-mer frequency, TF over GST control) with ELF4; 1.55 fold enrichment (6-mer frequency, TF over GST control) with ELK4. The binding signal in the assay with ETV2 is 1.34 fold enrichment (6-mer frequency, TF over GST control); with ELF3, 1.41 fold enrichment (6-mer frequency, TF over GST control); with CRX, 1.26 fold enrichment (6-mer frequency, TF over GST control); with ETV1 it was 1.32 fold enrichment (6-mer frequency, TF over GST control); with ERF, 1.44 fold enrichment (6-mer frequency, TF over GST control); in the assay with ETV3L, 1.32 fold enrichment (6-mer frequency, TF over GST control). In addition, the binding signal with ETS2 is 1.34 fold enrichment (6-mer frequency, TF over GST control); with SPDEF, 1.34 fold enrichment (6-mer frequency, TF over GST control); with ETV7 it was 1.43 fold enrichment (6-mer frequency, TF over GST control); with ELF5 it was 1.38 fold enrichment (6-mer frequency, TF over GST control); in the assay with ETV3, 1.35 fold enrichment (6-mer frequency, TF over GST control); in the assay with ETV6, 1.43 fold enrichment (6-mer frequency, TF over GST control).
